The compounds below were run on Caenorhabditis elegans dauer (daf-2(e1370)) (assay: proportion of mobile C. elegans dauer larvae relative to DMSO control (fraction of DMSO control); higher = more viable, less nematicidal, active = 0.63 or less; extreme values may be limits of the assay). Details: 60 µM; 5 days; temperature: 20 °C.
Method in brief: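 The proportion of mobile worms, relative to DMSO wells, was scored by dissection microscope and averaged over two biological replicates. Worms were C. elegans dauers, about 20 per well in liquid NGM in 96-well plates, generated from synchronized larvae on MYOB plates with E. coli OP50 at 25 °C for 48 h. They were treated with compound pinned to 60 µM final (0.6% v/v DMSO) and kept in sealed plates shaken at 200 rpm for 5 days at 20 °C.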

SMILES	proportion of mobile C. elegans dauer larvae
COc1ccccc1-c1nc(-c2ccc(Br)cc2)no1	1 (inactive)
CC(C)Oc1ccc(-c2nc(-c3cccnc3)no2)cc1	0 (active)
Cc1ccc(-c2nnc(SCC(=O)Nc3ccccc3)o2)cc1	1 (inactive)
COc1nc(-c2ccc(C)cc2)ccc1-c1noc(-c2cccc(C)c2)n1	1 (inactive)
O=C(CSc1nnc(-c2ccccc2)o1)Nc1ccccc1C(F)(F)F	1 (inactive)
O=C(CSc1nnc(-c2ccco2)o1)NC1CCCCC1	1 (inactive)
COc1ccc(Cl)cc1-c1noc(COc2ccc(Cl)cc2)n1	1 (inactive)
CC1CCN(C(=O)CSc2nnc(-c3cccc(Cl)c3)o2)CC1	1 (inactive)
CCOc1ccc(-c2nc(-c3ccc(Cl)cc3)no2)cc1	1 (inactive)
Cc1cc(OCc2nc(-c3ccccn3)no2)c(C)cc1Br	1 (inactive)
CCOC(=O)c1sc(NC(=O)CSc2nnc(-c3ccc(Cl)cc3)o2)c(C(=O)OCC)c1C	1 (inactive)
COc1ccc(Cl)cc1-c1noc(COc2ccccc2)n1	1 (inactive)
Fc1ccc(-c2noc(-c3ccc(Cl)cc3)n2)cc1	1 (inactive)
Cn1c(SCc2ccc(Cl)cc2)nnc1-c1ccco1	1 (inactive)
COc1cccc(-c2noc(COc3cc(C)cc(C)c3)n2)c1	1 (inactive)
Clc1ccc(OCc2nc(-c3ccccc3)no2)c(Cl)c1	1 (inactive)
COc1ccc(-c2nnc(SCC(=O)c3ccccc3)o2)cc1	1 (inactive)
CCOC(=O)c1sc(NC(=O)CSc2nnc(-c3ccc(Cl)cc3)o2)c(C#N)c1C	1 (inactive)
Cc1ccccc1CSc1nnc(-c2ccco2)n1C	1 (inactive)
